Results on 30 molecules are retold here after PubChem BioAssay (NCI).

Holding throughout (experiment): NCI-60 one-dose screen, 48 h (100 = growth as untreated, 0 = no growth, -100 = all killed)
What all share (settings): 10 µM unless noted

The test system of assay [1] is SR leukemia.
Assay [2] has as its system RPMI-8226 leukemia.
Assay [3] has as its system OVCAR-8 ovarian.
In assay [4] the test system is OVCAR-5 ovarian.
The subject of assay [5] is OVCAR-4 ovarian.
For assay [6], the system named is SK-OV-3 ovarian.
Assay [7] concerns IGROV1 ovarian.
In assay [8] the test system is OVCAR-3 ovarian.
Assay [9] has as its system HS 578T breast.
Assay [10] concerns NCI/ADR-RES ovarian.

The panel holds about 83,000 compounds, 20% with a hit somewhere; the sample as a whole holds those more often.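 96-well plates, one dose, 48 hours. Percent growth reported; active if below 10.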 Unmarked numbers belong to inactive results. Activity calls are given as the source filed them.

Regarding `COC(=O)C1(CC(C)=O)NC(=S)NC(=O)C1C#N` (stereo not given), the growth in assay [1] was 99.1%; in assay [2], 114%; in assay [3], 112%; in assay [4], 107%; in assay [5] it was 117%; in [6], 117%. Besides, the growth is 111% in assay [7], 122% in assay [8], 96.1% in assay [9] and 103% in assay [10].
Consider `CC(=O)C1C(=O)C(=O)N(c2ccc(Cl)c(Cl)c2)C1=O` (stereo not given), for which the growth was 91.2% in assay [1]; 107% in [2]; 101% in assay [3]; 104% in assay [4]; 88.5% in [5]; 106% in assay [6]. In addition, the growth in assay [7] is 98.6%; in [8] it was 107%; in assay [9], 103%; in [10], 97%.
Regarding `C=COC(=O)CCOCC(CC)CCCC` (stereo not given), the growth in [1] is 99.2%; in [2], 53.2%; in assay [3], 114%; in assay [4] it was 103%; in assay [5] it was 96.2%; in assay [6], 113%. Moreover, the growth in assay [7] was 105%; in [8], 98%; in [9], 105%; in assay [10], 105%.
Regarding `COc1ccc(C)cc1NC(=O)SC(C)C`, the growth in assay [1] is 95.3% [100 µM]; in assay [2], 99% [100 µM]; in assay [3] it was 105% [100 µM]; in [4], 102% [100 µM]; in assay [5] it was 96.7% [100 µM]; in [6], 111% [100 µM]. The growth in [7] is 102% [100 µM]; in [8] it was 116% [100 µM]; in assay [9], 102% [100 µM]; in assay [10], 103% [100 µM].
With `NC(=S)N/N=C/c1ccc(Cl)cc1`, the growth in assay [1] is 97.1%; in assay [2], 97.8%; in assay [3], 92.9%; in assay [4], 108%; in [5], 97.3%; in assay [6] it was 118%. The growth was 107% in assay [7], 116% in assay [8], 112% in assay [9] and 100% in [10].
Regarding `CC(C)N(CCCC#N)C(C)C`, the growth in assay [1] was 108%; in [2], 98.2%; in [3], 92.8%; in assay [4] it was 96.7%; in assay [5], 88.7%; in [6], 110%. In addition, the growth is 103% in [7], 108% in [8], 86.7% in assay [9] and 121% in assay [10].
With `Cc1ccc2nc(-c3ccc(N=Cc4ccccc4O)cc3)sc2c1`, the growth was 88.8% in [1]; 70.8% in assay [2]; 87.5% in assay [3]; 92.2% in [4]; 78.6% in assay [5]; 115% in assay [6]. The growth was 64% in [7], 84.8% in assay [8], 102% in assay [9] and 77.7% in assay [10].
In the case of `CC(C)(N)CO[C@H]1C[C@H]2CC[C@@]1(C)C2(C)C`, the growth was 106% in assay [1]; 108% in assay [2]; 102% in assay [3]; 95% in assay [4]; 104% in assay [5]; 112% in assay [6]. The growth is 106% in assay [7], 93.6% in [8], 81.9% in [9] and 103% in [10].
As for `Cc1ccc(/C=N/NC(N)=S)s1`, the growth in assay [1] is 97.3%; in assay [2] it was 100%; in assay [3], 107%; in assay [4], 104%; in assay [5], 110%; in assay [6], 111%. The growth is 113% in assay [7], 105% in assay [8], 106% in assay [9] and 109% in [10].
For `S=c1nc(-c2ccccn2)c(-c2ccccn2)n[nH]1`, the growth in [1] was 99.2%; in [2], 112%; in assay [3], 103%; in [4] it was 111%; in assay [5], 108%; in assay [6], 112%. Further, the growth in [7] is 103%; in assay [8], 107%; in [9], 105%; in [10], 102%.
As for `CC1(C)OC2C(CO)OC(n3ccc(=O)[nH]c3=O)C2O1` (stereo not given), the growth in assay [1] was 99.7%; in assay [2], 103%; in [3], 91.8%; in [4] it was 104%; in assay [5], 115%; in assay [6], 99.3%. Further, the growth in [7] is 101%; in assay [8], 107%; in [9] it was 91.8%; in assay [10] it was 105%.
Consider `Cc1cc2c3ccc(C)[n+](C)c3ccc2n1C`, for which the growth was 15.4% in assay [1]; 21.2% in assay [2]; 30.3% in assay [3]; 68.2% in assay [4]; 62.6% in assay [5]; 35.9% in assay [6]. Besides, the growth in assay [7] is 54.7%; in assay [8], 47%; in assay [9] it was 38.6%; in assay [10], 88.3%.
On to `NS(=O)(=O)c1cc(=O)[nH]c(=O)[nH]1`, for which the growth is 135% in assay [1]; 118% in [2]; 114% in [3]; 112% in assay [4]; 110% in assay [5]; 108% in assay [6]. Further, the growth in assay [7] was 121%; in assay [8] it was 116%; in assay [9], 102%; in [10], 109%.
For `O=C1NC(=O)C(c2ccccc2)O1` (stereo not given), the growth in [1] was 93.3%; in assay [2], 99.5%; in assay [3], 102%; in assay [4] it was 106%; in assay [5], 98.2%; in assay [6], 96.6%. The growth was 108% in assay [7], 117% in [8], 117% in assay [9] and 97.8% in assay [10].
Consider `Nc1nc(Cl)cc(Cl)n1`, for which the growth in assay [1] is 93.6%; in [2], 114%; in [3] it was 112%; in [4], 103%; in assay [5], 112%; in assay [6] it was 91.1%. Further, the growth in assay [7] is 100%; in assay [8] it was 111%; in assay [9], 113%; in assay [10], 95.8%.
Take `CCN1CCCC(N2c3ccccc3Sc3ccccc32)C1` (stereo not given): the growth in [1] was 96.3%; in assay [2] it was 95.5%; in assay [3], 102%; in assay [4], 106%; in [5], 97.9%; in assay [6] it was 111%. Moreover, the growth in [7] is 91.3%; in assay [8], 98.5%; in assay [9] it was 99.6%; in [10], 99.7%.
In the case of `CCC(=O)Oc1c(C)cc(O)c2ccccc12`, the growth in assay [1] is 80.7%; in [2] it was 54.6%; in [3], 81.4%; in assay [4], 105%; in [5] it was 82.3%; in assay [6], 104%. Besides, the growth in assay [7] was 88.2%; in assay [8], 72.6%; in assay [9] it was 91.2%; in [10] it was 85.2%.
As for `O=S(=O)(OCCOS(=O)(=O)c1ccccc1)c1ccccc1`, the growth in assay [1] was 93.7%; in assay [2], 100%; in assay [3], 97%; in assay [4], 111%; in assay [5], 101%; in assay [6] it was 96.3%. In addition, the growth in assay [7] is 105%; in assay [8] it was 94.3%; in [9] it was 108%; in [10], 95.5%.
As for `CC(=O)Oc1c(Cl)cccc1-c1ccccc1`, the growth in assay [1] is 99.9%; in [2], 99.3%; in assay [3], 100%; in [4], 108%; in [5] it was 110%; in assay [6] it was 104%. The growth in assay [7] is 102%; in assay [8] it was 103%; in assay [9], 90.7%; in [10] it was 97.3%.
As for `O=C(OC1CCCC1)c1ccccc1Cl`, the growth in assay [1] is 104%; in [2], 102%; in assay [3] it was 111%; in assay [4] it was 96.2%; in assay [5], 107%; in assay [6], 108%. The growth in assay [7] was 106%; in assay [8] it was 112%; in assay [9], 91.7%; in assay [10] it was 108%.
As for `C=CCC(O)C=C` (stereo not given), the growth in assay [1] is 84.4%; in [2], 105%; in [3], 101%; in assay [4], 108%; in assay [5] it was 106%; in assay [6] it was 94%. Also, the growth in assay [7] is 103%; in assay [8], 108%; in assay [9], 101%; in assay [10], 103%.
`CNc1ccccc1C(=O)N/N=C/C=C/c1ccccc1`: the growth in [1] is 2.42% (active); in assay [2] it was 25.1%; in assay [3], 6.6% (active); in [4], 47.1%; in [5], 85.6%; in assay [6], 7.51% (active). Further, the growth was 23% in [7], -23.7% (active) in assay [8], 16.5% in assay [9] and 3.92% (active) in [10].
In the case of `CC(=O)NNC(=S)/N=C\C(C(=O)c1ccccc1)=C(/O)c1ccccc1`, the growth in assay [1] was 102%; in assay [2], 104%; in [3], 102%; in [4], 97.2%; in [5], 114%; in assay [6] it was 91.8%. The growth is 95% in assay [7], 109% in assay [8], 106% in [9] and 99% in assay [10].
On to `CC1=CC(=Nc2ccc(N(C)C)cc2)C=C(C)C1=O`, for which the growth in [1] was 88.1%; in assay [2] it was 39.7%; in assay [3], 88.9%; in assay [4] it was 108%; in assay [5], 45.2%; in assay [6], 97.1%. The growth in assay [7] was 96.1%; in [8] it was 60%; in [9], 90.8%; in assay [10] it was 83.2%.
Consider `O=C(NC1CCCCC1)c1ccc(Cl)cc1`, for which the growth in assay [1] was 103%; in [2], 105%; in assay [3], 105%; in assay [4] it was 99.5%; in [5] it was 108%; in assay [6], 114%. In addition, the growth in assay [7] is 103%; in assay [8], 102%; in assay [9], 106%; in assay [10], 101%.
On to `CCCCCC(=O)OCCC1CCCCC1`, for which the growth was 88.9% in [1]; 103% in assay [2]; 104% in assay [3]; 105% in assay [4]; 101% in [5]; 106% in [6]. Further, the growth is 108% in assay [7], 95.3% in assay [8], 89.7% in assay [9] and 103% in [10].
Consider `COC(c1ccc2c(c1)OCO2)C(C)Br` (stereo not given), for which the growth is 88.6% in assay [1]; 93.5% in [2]; 101% in assay [3]; 101% in [4]; 100% in assay [5]; 83.1% in assay [6]. For the same molecule, the growth is 91.4% in assay [7], 110% in assay [8], 91.2% in assay [9] and 106% in assay [10].
Regarding `O=C(O)c1cc(I)ccc1O`, the growth was 103% in assay [1]; 107% in assay [2]; 109% in [3]; 97.5% in [4]; 107% in [5]; 103% in assay [6]. Further, the growth in assay [7] is 114%; in [8] it was 116%; in assay [9], 111%; in assay [10] it was 98%.
`CCCC1OC(c2ccco2)OCC1CC` (stereo not given): the growth in [1] is 106%; in assay [2] it was 94.8%; in assay [3], 101%; in assay [4], 100%; in assay [5], 115%; in [6], 113%. Besides, the growth in assay [7] is 95.1%; in [8] it was 109%; in assay [9], 118%; in assay [10], 107%.
For the molecule `CCOC(=O)C(=O)CC(=O)c1ccccc1`, the growth in assay [1] is 79.7%; in [2] it was 98.4%; in [3] it was 101%; in assay [4], 95.1%; in assay [5], 104%; in assay [6], 111%. The growth is 93.3% in [7], 106% in assay [8], 106% in assay [9] and 93.1% in assay [10].
